Our source for the growth values is PubChem BioAssay (NCI).

Structures are written as SMILES. This is part of a sample that, as a whole, favours compounds with a hit. Of some 83,000 tested, about 20% had one in any assay.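 Step 1: grow cells in 96-well plates. Step 2: add test compound at a single concentration. Step 3: incubate 48 h. Step 4: record percent growth.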 The source made the active and inactive calls. How the source made its calls: active means growth percent below 10; inactive means the rest.

For this experiment, the system named is MDA-MB-468 breast. In words: NCI-60 one-dose screen, 48 h (100 = growth as untreated, 0 = no growth, -100 = all killed). The conditions noted are these: 10 µM unless noted.
For `N=C(N)c1ccc(-c2ccc(-c3ccc(Cl)c(Cl)c3)s2)nc1`, the growth is -65.4% (active). For the compound `CCc1ccc(NC(=O)N[C@@H](Cc2cccc(F)c2)C(=O)N[C@@H]2C(=O)N3CCC[C@H]3C(=O)N3CCCC[C@H]3C(=O)N[C@@H](CO)C(=O)N3C[C@H](C)C[C@H]3C(=O)O[C@H]2C)c(F)c1`, the growth was -7.85% (active). Regarding `O=C(Nc1cccc(Cl)c1)Nc1nc2ccc([N+](=O)[O-])cc2s1`, the growth was -29.1% (active). Next, `Cc1nc(-c2ccccc2)sc1CC#N`: 104% (inactive); `NC1=CC(=O)c2ccccc2C1=O`: 96.2% (inactive).

`Oc1ccccc1C=NCC1CCC(CN=Cc2ccccc2O)CC1` (centres undefined): the growth was 74.4% (inactive). With `NCCCCCNc1noc(Cc2c[nH]c3cc(Br)ccc23)n1` the figure was 4.11% (active); with `Nc1c2c(nc3ccc(Cl)cc13)CC(c1ccccc1)CC2=O` (centres undefined), -5.35% (active). As to `N/C(=N/N=C/c1ccccc1)N/N=C\c1ccccc1`, the growth was -15.7% (active).

Consider `N#CC1=C(N)Oc2c(ccc3ccccc23)C1c1cc2ccccc2n2nnnc12` (centres undefined), for which the growth is -8.83% (active). With `N#Cc1ccccc1-c1ccc(Cn2c(-c3cscn3)nc3c(Cl)cccc32)cc1` the figure was 55.7% (inactive).

On to `C/C(CCC(=O)O)=N/Nc1ccc([N+](=O)[O-])cc1`, for which the growth is 83.7% (inactive).

With `CCOC(=O)Nc1ccc(-c2nc(-c3cccc(O)c3)c(-c3ccnc(Br)c3)[nH]2)cc1`, the growth was 10.7% (inactive). With `C=C1C(=O)O[C@H]2[C@H]1CC/C(COC(=O)c1ccc(C(=O)O)s1)=C\CC[C@@]1(C)O[C@@H]21` the figure was -46.7% (active).
